Screens (PubChem)
MLL AF4-AF9 inh: inhibitors of AF4 peptide binding to AF9, primary screen, biochemical, AlphaScreen, biotin-AF4 peptide, FLAG-AF9, single point. inhibition, % at 10 µM. actives 0.47% (n = 350,000). AID 651704, 2012;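 active = every replicate reaching a set inhibition limit, whatever the replicate mean, cut at about 25% in these data; inconclusive = mean inhibition reaches that limit but some replicates miss it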;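 note: 0% = plate neutral control median and 100% = total signal loss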
RAD52 anneal inh: RAD52 DNA annealing inhibitors, primary screen, biochemical, FRET, single point, set 2. recombinant RAD52 DNA annealing, FRET fluorescence. inhibition, % at 18.7 µM. actives 0.46% (n = 360,000);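 active = every replicate showing at least 50% inhibition; inconclusive = mean inhibition at least 50% but not in every replicate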
Target sequence (P43351 whole entry, looked up): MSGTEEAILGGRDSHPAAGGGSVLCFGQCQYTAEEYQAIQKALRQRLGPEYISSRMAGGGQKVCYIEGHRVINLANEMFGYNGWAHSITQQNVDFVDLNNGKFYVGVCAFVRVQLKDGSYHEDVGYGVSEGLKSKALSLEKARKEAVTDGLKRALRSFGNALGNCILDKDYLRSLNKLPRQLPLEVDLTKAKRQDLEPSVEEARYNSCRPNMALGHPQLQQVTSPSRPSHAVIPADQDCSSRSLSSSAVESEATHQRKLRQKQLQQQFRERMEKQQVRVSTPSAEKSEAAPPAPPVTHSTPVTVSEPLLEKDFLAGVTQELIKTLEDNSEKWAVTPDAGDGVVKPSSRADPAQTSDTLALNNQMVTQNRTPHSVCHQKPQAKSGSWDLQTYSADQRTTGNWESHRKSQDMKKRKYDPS
dFosB act: activators of delta FosB homodimer, primary screen, biochemical, fluorescence polarization, TAMRA-CDK5 oligo, single point | Protein FosB (Mus musculus), P13346 | purified delta FosB; percent of positive-control signal above neutral wells | activation, % at 25 µM | actives 0.99% (n = 340,000);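 active = mean activation above about 17%, with every replicate also reaching it, limit read from the data, passing the limit was not always enough; inconclusive = only one of the two conditions met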
INS-1E GSIS act: GLuc luminescence reporter in INS-1E cells, primary screen for activators of glucose-dependent secretion of insulin; activation, % at 16.6 µM; INS-1E GLuc reporter insulin secretion, 2-3 h; actives 0.61% (n = 370,000); AID 743287, 2014;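 active = lowest replicate activation of at least 40%, so every replicate reaches that level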;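 note: 0% = median of neutral control wells and 100% = median of IBMX positive control wells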
RAD54 inh: inhibitors of human RAD54 branch migration, primary screen, biochemical, fluorescence, single point. AID 602329, 2012. DNA repair and recombination protein RAD54-like (Homo sapiens), Q92698. actives 0.14% (n = 360,000). RAD54 Holliday junction branch migration, FAM/BHQ fluorescence. inhibition, % at 10.4 µM;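 active = mean normalized replicate activity at least 40 and at least half of replicates scoring 40 or more; inconclusive = only one of the two criteria met; inactive = mean below 40 and under half of replicates reaching 40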;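 note: 0% = median of neutral control wells and 100% = median of positive control wells; inhibitors cause a drop in the FAM fluorescence signal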
DENV2 CPE: inhibitors of DENV2 cytopathic effect, primary screen, cell-based, plate reader, single concentration; actives 1.7% (n = 350,000); AID 651640, 2012; DENV2-infected cells, cytopathic effect rescue; CPE inhibition, % at 9.99 µM; in the data active = CPE inhibition above about 20%, passing the limit was not always enough; inconclusive = no clear call, values can overlap the other calls; tested in BHK-21 cells;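 note: 0% = median of neutral control wells and 100% = median of positive control wells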
* marks the source's active call; other numbers are inactive results; ? = inconclusive; / = not tested or not shown; ! = repeats disagree. Hits are enriched below; roughly 3.1% of the tested compounds scored in any of these assays.

SMILES	MLL AF4-AF9 inh	RAD52 anneal inh	dFosB act	INS-1E GSIS act	RAD54 inh	DENV2 CPE
COc1ccc(OC)c(N/C(=N/c2nc(C)cc(C)n2)NC(C)=O)c1	27.1*	0.6	-14.8	13.6	/	4.4
O=C(NCc1ccco1)c1ccc2c(=O)n(Cc3ccco3)c(SCC(=O)N3CCCC3)nc2c1	/	/	-10.0	/	-6.9	/
CCC(=O)N(C)C[C@H]1Oc2ncc(-c3ccccc3F)cc2C(=O)N([C@@H](C)CO)C[C@H]1C	-1.4	-2.6	/	5.6	7.3	2.7
CCC(=O)N1CCC2(CC1)Oc1ccc(Cl)cc1C(=O)C21CC(c2ccc(Cl)cc2)=NO1 (stereo unspecified)	/	-3.7	2.3	-7.4	-1.0	89.8*
CN(C)CCNC(=O)c1ccccc1-c1cc2ccccc2c(=O)o1	-0.6	-4.0	-8.5	-1.7	-11.9	2.4
COc1cccc(C(=O)NCc2ccc3c(c2)OCO3)c1	-0.5	-18.3	-3.6	-10.9	-13.0	-1.8
CCOC(=O)N1CCN(c2nc(-c3cccs3)nc3ccccc23)CC1	0.9	-14.1	-21.7	2.8	0.3	16.2
c1ccc(-c2nccc(-c3ccc(-n4cnc5ccccc54)cc3)n2)cc1	/	/	130.3*	/	-4.6	/
O=C(C[C@@H]1C[C@H]2c3cc(NC(=O)c4ccc5c(c4)OCO5)ccc3O[C@H]2[C@H](CO)O1)NCc1cc(F)ccc1F	2.3	4.4	/	-27.7	-6.7	1.9
CCOc1cc2[nH]c(=S)n(Cc3ccc(C(=O)NCCCOC)cc3)c(=O)c2cc1OCC	-0.2	-6.4	1.2	/	4.2	-0.1
Cc1cccc(NC(=O)NNC(=O)COc2ccc3ccccc3c2)c1	-7.4	-9.2	?	17.8	-18.8	5.6
COc1ccc2c3c([nH]c2c1)[C@H](CO)N(Cc1ccccn1)CC31CN(C(C)=O)C1	0.9	/	/	6.9	/	46.6*
C[C@@H]1CCCCO[C@@H](CN(C)C(=O)Cc2ccccc2)[C@H](C)CN([C@H](C)CO)C(=O)c2cc(NS(=O)(=O)c3ccc(Cl)cc3)ccc2O1	-3.6	-12.4	/	-30.2	-4.4	85.3*
Cc1ccnc(NC(c2ccccc2)c2ccc3cccnc3c2O)c1 (stereo unspecified)	29.2*	-7.4	11.1	-8.7	-3.9	-15.1
O=C(Nc1cccc(F)c1)N1CC(=O)N2[C@H](CO)[C@@H](c3ccc(-c4ccc(F)cc4)cc3)[C@H]2C1	-6.2	-10.7	/	-23.9	/	-5.8
C[C@@H]1CN([C@H](C)CO)C(=O)c2cc(NS(=O)(=O)c3ccccc3)ccc2O[C@H]1CN(C)C(=O)Nc1cccc2ccccc12	-0.1	-1.9	/	4.5	0.1	0.0
CCN1CCN(Cc2ccc(NC(=O)c3ccc(C)c(NC(=O)c4cc(-c5ccc(Br)cc5)n[nH]4)c3)cc2C(F)(F)F)CC1	3.1	-16.5	-5.4	-5.6	-2.7	36.4*
CONc1nc(NC(C)(C)C)nc(OCC#N)n1	-2.9	-6.9	5.8	65.0*	/	/
CO[C@H]1CN(C)C(=O)c2ccc(NC(C)=O)cc2OC[C@H](C)N(Cc2cc(F)ccc2F)C[C@@H]1C	2.9	21.2	/	-14.3	-4.0	31.7*
C[C@H](CO)N1C[C@H](C)[C@@H](CN(C)C(=O)Nc2ccccc2)Oc2c(NC(=O)NC3CCCCC3)cccc2C1=O	-2.7	-3.0	1.6	-15.2	-8.5	63.5*
COc1cc2c(cc1OC)C(c1cccc([N+](=O)[O-])c1)NC(=O)C2 (stereo unspecified)	-3.1	-7.9	1.2	70.4*	/	-0.5
c1ccc(C2Nc3cccc4cccc(c34)N2)cc1	5.6	-18.0	-1.5	/	4.7	4.6
CCN1CCN(CC(=O)Nc2nc3ccc(C)cc3s2)CC1	0.6	-1.7	-2.6	5.4	-0.5	24.6*
COc1ccc(CNC[C@@H](CCCCN(C)Cc2ccc(OC)cc2)N2C[C@H](c3ccccc3)N(CCc3ccc(Cl)c(Cl)c3)C(=O)C2=O)cc1	/	/	45.5*	/	5.9	/
CCCNC(=O)N1CC2(CCN(C(=O)C3CCC3)CC2)c2c([nH]c3cc(OC)ccc23)[C@@H]1CO	43.8*	/	/	-1.4	/	-5.7
SMILES	MLL AF4-AF9 inh	RAD52 anneal inh	dFosB act	INS-1E GSIS act	RAD54 inh	DENV2 CPE
C[C@H](CO)N1C[C@H](C)[C@H](CN(C)C(=O)c2ccncc2)OCCCC[C@H](C)Oc2ccc(NS(=O)(=O)c3cn(C)cn3)cc2C1=O	1.5	-10.5	/	23.2	2.4	24.3*
Cc1cc(NC(c2ccc(Cl)cc2)c2ccc3cccnc3c2O)no1 (stereo unspecified)	/	/	-5.3	/	0.3	/
Nc1nc(Nc2ccc(Cl)cc2)nc(NCc2ccco2)c1[N+](=O)[O-]	-0.9	-38.6	57.2*	-2.8	-2.0	0.2
COc1cccc(S(=O)(=O)N[C@H]2CC[C@@H](CCNC(=O)Nc3cc(F)ccc3F)O[C@@H]2CO)c1	6.5	16.1	/	-3.1	2.6	-1.5
COc1ccc(S(=O)(=O)Nc2ccc3c(c2)C(=O)N([C@H](C)CO)C[C@H](C)[C@@H](CN(C)C(=O)Nc2c(C)noc2C)OCCCC[C@@H](C)O3)cc1	-1.5	-9.3	/	-0.1	1.2	40.6*
C[C@@H]1CN([C@H](C)CO)S(=O)(=O)c2ccc(C#Cc3ccncc3)cc2O[C@@H]1CN(C)C(=O)C1CC1	-0.3	-10.6	/	-6.9	-9.5	30.0*
CCCCNC(=O)c1c(O)c2cccc3c2n(c1=O)CCC3	/	/	5.0	/	-4.6	/
NC(Cc1ccc(F)cc1)c1csc(Nc2cc(NCc3ccco3)ncn2)n1 (stereo unspecified)	7.5	-43.6	/	19.2	-10.4	12.9
CCCNC(=O)N1C[C@H]2[C@@H](c3ccccc31)[C@H](CO)N2Cc1cc(F)ccc1F	-0.6	-15.3	/	4.1	-0.6	-1.8
COc1ccc(C2=Nn3c(nnc3-c3ccccc3OC)SC2)cc1OC1CCOC1 (stereo unspecified)	8.1	-13.2	-17.9	56.3*	-2.1	-8.5
O=C(c1ccc(CNc2c(N3CCCC3)c(=O)c2=O)cc1)N1CCN(C2CCCCC2)CC1	-2.9	4.6	-2.2	/	-5.2	78.5*
CCc1ccc2cc(C)cc(C)c2n1	-1.6	-0.7	/	3.1	-12.1	34.1*
O=C(C[C@@H]1CC[C@H](NC(=O)Nc2ccc(F)cc2)[C@@H](CO)O1)NCc1ccccn1	-0.8	4.9	/	13.1	-2.9	16.0
C[C@@H]1CN([C@@H](C)CO)C(=O)Cc2cc(NC(=O)Cc3ccccc3)ccc2O[C@H]1CN(C)Cc1ccc(Cl)c(Cl)c1	4.4	29.9	/	-29.8	4.3	26.3*
Cc1ccc(S(=O)(=O)N[C@H]2CC[C@@H](CCn3cc(C4(O)CCCC4)nn3)O[C@H]2CO)cc1	0.3	5.6	/	1.5	-4.7	18.8
